From PubChem BioAssay (EPA / NIEHS)
Calls of active or inactive are those of the source. Rule for the calls: active = hit-call score of the fitted dose curve at least 0.9, where 1 is the maximum; inactive = score below 0.9.

The compounds below were run on CYP3A5 (gene 1577) (assay: LTEA_HepaRG_CYP3A5: Life Technologies and Expression Analysis (LTEA) Assay for CYP3A5 using HepaRG (AID 2283493)). Conditions: mRNA level, 48 h; actives raise or lower the signal.
Experimental: LTEA_HepaRG is a cell based, multiplexed-readout assay that uses HepaRG, a human liver cell line, with measurements taken at 48 hours after chemical dosing on a 96-well plate.LTEA_HepaRG_CYP3A5 is one of 102 assay component(s) measured in the LTEA HepaRG cell culture assay. It is a marker of NR mediated metabolism.Data from the assay component LTEA_HepaRG_CYP3A5 was analyzed into 1 endpoint. This assay endpoint, LTEA_HepaRG_CYP3A5, was analyzed with bidirectional fitting relative to DMSO as the negative control and baseline of activity. Using a type of inducible reporter, measures of mRNA induction for gain or loss-of-signal activity can be used to understand regulation of transcription factor activity. To generalize the intended target to other relatable targets, this assay endpoint is annotated to the cyp intended target family, where the subfamily is xenobiotic metabolism.
A total of 1060 chemcials from the ToxCast library were tested in eight-point concentration-response experiments. Cell culture and cytotoxicity assays were conducted at Thermo Fisher Scientific's Custom Services facility (Madison, WI). A single lot of human HepaRG cells (Thermo Fisher Scientific, Frederick, MD) was used for the cell culture experiments. 96-well format collagen type I coated plates of human HepaRG cells were prepared using established methods. Briefly, cryopreserved HepaRG cells were thawed, plated at a density of approximately 100,000 cells/well in HepaRG Thaw, Plate, and General Purpose media (HPRG770, Thermo Fisher Scientific), and incubated for 48 hours. 0.5% DMSO was selected as vehicle control to balance the requisite need of DMSO in HepaRG cultures to maintain differentiation (for example, baseline metabolism, proportions of hepatocytes vs. cholangiocytes), while enabling further hepatic receptor pathway activation (for example, PXR and CAR) in response to chemical exposure. 48 hours after plating, the culture medium was replaced with HepaRG Serum-Free Incudtion Media. Cells were exposed to each test chemical in duplicate and maintained in CO2 incubators for another 48 hours. Chemical plates were thawed to room temperature and 200x concentrations of treatment groups were prepared. 8-point conentration-reponse curves were made with the highest exposure at 100 uM, followed by half-log dilutions, all in 0.5% DMSO. Each test plate contained variouse controls, induction positive controls (1mM phenobarbital), cytotoxicity positive controls ([…] aflatoxin B1), vehicle controls (0.5% DMSO), and total lysis controls (0.5% DMSO). Cell morphology images were taken using an Essen IncuCyte FLR automated microscope, with six 96-well plates imaged in about 24 minutes. Images were captured and exported and JPEG files. Spent culture media was transfered to black-well plates for the LDH assay, and remaining media was sorted at -80 C for later use. Cells were treated with RLT buffer and frozen until shipped for gene expression analysis. Total RNA was isolated from the cell suspension in 75 uL of Buffer RLT (Qiagen, Germantown, MD 20874) by Quintiles/Expression Analysis (Durham, NC) using a custom isolation procedure. Total RNA from each plate well was transferred to a preamplification plate. Fluidigm's 96.96 Dynamic ArrayTM (Fluidigm, Amsterdam, the Netherlands) technology was used for gene expression analyses by quantitative reverse transcription polymerase chain reaction (qRT-PCR, performed by Quintiles/Expression Analysis, Durham, NC)89. Standard TaqManTM Assays (Applied Biosystems/ThermoFisher Scientific, Foster City, CA) were used to assess the expression of 93 genes selected based on their selectivity and sensitivity to important hepatic receptors known to be modulated by environmental chemicals; importance in human hepatocyte functionality; and hepatotoxicity. […]

Row | Structure (SMILES) | outcome | AC50
1 | CN(C)NC(=O)CCC(=O)O | inactive | –
2 | CCCCSP(=O)(SCCCC)SCCCC | inactive | –
3 | C#CCC1=C(C)C(OC(=O)C2C(C=C(C)C)C2(C)C)CC1=O (stereo not given) | inactive | –
4 | Nc1nc(N)nc(NC2CC2)n1 | inactive | –
5 | N#CSCSC#N | – | 50 µM (active)
6 | CC(=NC#N)N(C)Cc1ccc(Cl)nc1 | inactive | –
7 | CC(C)=CC1C(C(=O)OCN2C(=O)C3=C(CCCC3)C2=O)C1(C)C (stereo not given) | inactive | –
8 | CCC(CC)Nc1c([N+](=O)[O-])cc(C)c(C)c1[N+](=O)[O-] | inactive | –
9 | CCOC(=O)CC(SP(=O)(OC)OC)C(=O)OCC (stereo not given) | inactive | –
10 | CC1(C(=O)Nc2ccc(O)c(Cl)c2Cl)CCCCC1 | inactive | –
11 | CON=C(C(=O)OC)c1ccccc1CON=C(C)c1cccc(C(F)(F)F)c1 | – | 50 µM (active)
12 | CSC1=N[C@@](C)(c2ccccc2)C(=O)N1Nc1ccccc1 | inactive | –
13 | CCC(=NOC/C=C/Cl)C1=C(O)CC(C2CCOCC2)CC1=O (stereo not given) | inactive | –
14 | CNC(=O)Oc1cccc2c1OC(C)(C)O2 | inactive | –
15 | CCC(=O)Nc1ccc(Cl)c(Cl)c1 | inactive | –
16 | COc1cc(OC)nc(Sc2cccc(Cl)c2C(=O)O)n1 | inactive | –
17 | CCNc1nc(Cl)nc(NC(C)(C)C#N)n1 | inactive | –
18 | COP(=O)(NC(C)=O)SC (stereo not given) | inactive | –
19 | C=C(C)[C@H]1Cc2c(ccc3c2O[C@@H]2COc4cc(OC)c(OC)cc4[C@@H]2C3=O)O1 | – | 11.5 µM (active)
20 | Cc1ccn2nc(S(=O)(=O)Nc3c(F)cccc3F)nc2n1 | inactive | –

Row | Structure (SMILES) | outcome | AC50
21 | COP(=O)(OC)OC(Br)C(Cl)(Cl)Br (stereo not given) | inactive | –
22 | CCOP(=O)(NC(C)C)Oc1ccc(SC)c(C)c1 (stereo not given) | inactive | –
23 | CCOP(=S)(OCC)OC(Cl)C(Cl)(Cl)Cl (stereo not given) | inactive | –
24 | CCOP(=O)(SC(C)CC)N1CCSC1=O (stereo not given) | inactive | –
25 | CCOP(=S)(OCC)Oc1ccc([N+](=O)[O-])cc1 | inactive | –
26 | CC1=NNC(=O)N(/N=C/c2cccnc2)C1 | inactive | –
27 | CCCCOC(=O)c1ccccc1C(=O)O | inactive | –
28 | CC(COc1ccc(Oc2ccccc2)cc1)Oc1ccccn1 (stereo not given) | inactive | –
29 | CCCSP(=O)(OCC)Oc1ccc(Br)cc1Cl (stereo not given) | inactive | –
30 | CC(C)N(C(=O)SCC(Cl)=C(Cl)Cl)C(C)C | inactive | –
31 | Cc1nn(-c2cc(NS(C)(=O)=O)c(Cl)cc2Cl)c(=O)n1C(F)F | inactive | –
32 | CCc1cccc(C)c1N(C(=O)CCl)C(C)COC (stereo not given) | inactive | –
33 | CCCOCC(=Nc1ccc(Cl)cc1C(F)(F)F)n1ccnc1 | – | 71 µM (active)
34 | S=C1NCCN1 | inactive | –
35 | COc1cccc(C(=O)NN(C(=O)c2cc(C)cc(C)c2)C(C)(C)C)c1C | inactive | –
36 | C#CC(C)(C)NC(=O)c1cc(Cl)cc(Cl)c1 | inactive | –
37 | CN(C)C(=O)Nc1cccc(C(F)(F)F)c1 | inactive | –
38 | CSc1nc(NC(C)C)nc(NC(C)C)n1 | inactive | –
39 | O=c1ccc(=O)[nH][nH]1 | inactive | –
40 | CN(C)[C@@H]1C(=O)C(C(N)=O)=C(O)[C@@]2(O)C(=O)C3=C(O)c4c(O)cccc4[C@@](C)(O)[C@H]3[C@H](O)[C@@H]12 | inactive | –
